According to PubChem BioAssay (Tox21):
“And” between values parts separate entries of the source, which are not always exact repeats. Equal values may be shown once. Inconclusive results are not listed. Where a call stands in place of a potency, no number is given. A structure can be active in one record and inactive in another. The source made the active and inactive calls. Calls follow the shape of the dose curve; as a rule, active = well fitted cell-killing curve with a large enough effect in the repeat runs; inconclusive = weak or mixed curves, or effect the other way; inactive = flat fitted curve, though single readings scatter.

Experiment: qHTS assay to identify small molecule antagonists of the androgen receptor (AR) signaling pathway using the MDA cell line in the presence of 0.5 nM R1881 - cell viability counter screen (AID 1259242); also: nearly all actives have a fitted effect of over 45% in size
Settings: MDA-kb2 viability, CellTiter-Fluor protease fluorescence, 16 h; series mostly up to 92.4 µM
Excerpt: U.S. Tox21 Program National Center for Advancing Translational Sciences [NCATS] NIH Chemical Genomics Center [NCGC] U.S. Environmental Protection Agency [EPA] National Institutes of Environmental Health Sciences [NIEHS] National Toxicology Program [NTP] U.S. Food and Drug Administration [FDA] Tox21 Assay Overview: Androgen receptor (AR) is an important member of the nuclear receptor family. Its signaling plays a critical role in AR-dependent prostate cancer and other androgen related diseases. Considerable attention has been given in the past decades to develop methods to study and screen for the environmental chemicals that have the potential to interfere with metabolic homeostasis, reproduction, developmental and behavioral functions. Therefore AR binding assay for screening androgen antagonists can be used to identify potential endocrine disruptors. MDA-kb2 cells (from ATCC, deposited by Wilson et al.) were used to screen for AR inhibitors against Tox21 compound libraries. These cells are human breast carcinoma cells that were stably transfected with a luciferase reporter gene under control of the MMTV promoter that contains response elements for both androgen receptor (AR) and glucocorticoid receptor (GR). The current screening for identification of AR inhibitors against Tox21 libraries used lower concentration of (0.5 nM) R1881 as a stimulator. The cytotoxicity of the Tox21 compound libraries against MDA-kb2 cell line was tested by measuring live-cell protease activity using CellTiter-Fluor assay in the same wells.
Tox21 Assay Protocol Summary: MDA-kb2 cells (cells cultured without CO2) were dispensed at 3,000 cells/well in 4 uL of culture medium into white wall/solid-bottom 1536-well plates (Corning Life Sciences, Corning, NY) using a Multidrop Combi (ThermoFisher Scientific, Waltham, MA) dispenser. After the assay plates were incubated at a 37C and 0% CO2 for 5 hr, 23 nL of compounds dissolved in DMSO, positive controls or DMSO only was transferred to the assay plate by a Pintool station (Kalypsys, San Diego, CA). The transfer of compounds was followed by the addition of 1 uL of 0.5 nM (final concentration) agonist (R1881)/culture medium using a Flying Reagent Dispenser (FRD, Aurora Discovery, San Diego, CA). The plates were incubated at 37C and 0% CO2 for 16 hr. For cytotoxicity assay, 1 uL of CellTiter-Fluor reagent (Promega Corporation, Madison, WI) was added to each well using the FRD and after 30 min incubation at 37C and 0% CO2, The fluorescence intensity was measured using ViewLux plate reader (PerkinElmer, Shelton, CT).
Potency is read from the fitted curve at half-maximal effect.

| SMILES | Potency |
| --- | --- |
| CC1(C)C(C=C(Cl)Cl)C1C(=O)OC(C#N)c1cccc(Oc2ccccc2)c1 (stereo not given) | inactive |
| Nc1ccc(-c2ccccc2)cc1 | inactive |
| CC(C)C(=O)OCC(C)(C)C(OC(=O)C(C)C)C(C)C (stereo not given) | inactive |
| CCC(=O)O[C@H]1CC[C@H]2[C@@H]3CCC4=CC(=O)CC[C@]4(C)[C@H]3CC[C@]12C | inactive |
| CCCCN(CC)c1c([N+](=O)[O-])cc(C(F)(F)F)cc1[N+](=O)[O-] | inactive |
| O=C(O)CC[N+](=O)[O-] | inactive |
| O=Cc1ccco1 | inactive |
| O=c1oc2ccccc2c(O)c1C(CC(O)c1ccc(-c2ccc(Br)cc2)cc1)c1ccccc1 (stereo not given) | inactive |
| Cc1ccccc1[N+](=O)[O-] | inactive |
| c1nc[nH]n1 | inactive |
| Cc1cc(C)cc(C)c1 | inactive |
| CCC(CC)Nc1c([N+](=O)[O-])cc(C)c(C)c1[N+](=O)[O-] | inactive |
| CCCCNC(=O)n1c(NC(=O)OC)nc2ccccc21 | inactive |
| C=C(C)[C@H]1Cc2c(ccc3c2O[C@@H]2COc4cc(OC)c(OC)cc4[C@@H]2C3=O)O1 | 78 nM (active) and 54.5 nM (active) and 106 nM (active) |
| C#C[C@]1(O)CC[C@H]2[C@@H]3CCC4=CC(=O)CC[C@]4(C)[C@H]3CC[C@@]21C | inactive |
| Cc1cc(Cl)ccc1OCCCC(=O)O | inactive |
| C[C@]12CCC(=O)C[C@@H]1CC[C@@H]1[C@@H]2CC[C@]2(C)[C@@H](O)CC[C@@H]12 | inactive |
| OCC(O)CO | inactive |
| Oc1cc(Cl)ccc1Cl | inactive |
| CCCCCCCCC(=O)NCc1ccc(O)c(OC)c1 | inactive |

| SMILES | Potency |
| --- | --- |
| Cc1ccc(OP(=O)(Oc2ccc(C)cc2)Oc2ccc(C)cc2)cc1 | inactive |
| Cc1c(COC(=O)[C@@H]2[C@H](/C=C(\Cl)C(F)(F)F)C2(C)C)cccc1-c1ccccc1 | inactive |
| COc1ccc(C=O)cc1 | inactive |
| CC(C)NC(C)C | inactive |
| O=C(CCl)c1ccccc1 | inactive |
| NCc1cccnc1 | inactive |
| CCC(C)c1cc([N+](=O)[O-])cc([N+](=O)[O-])c1O (stereo not given) | inactive and 15.4 µM (active) |
| C=CCN(CC=C)C(=O)C(Cl)Cl | inactive |
| CC(C)(OOC(C)(C)c1ccccc1)c1ccccc1 | inactive |
| COP(=O)(OC)OC | inactive |
| CC(C)N(C(=O)SCC(Cl)=C(Cl)Cl)C(C)C | inactive |
| Brc1ccc(Oc2cc(Br)c(Br)cc2Br)c(Br)c1 | inactive |
| Nc1ccc(Cl)cc1N | inactive |
| COC(=O)c1sccc1S(=O)(=O)NC(=O)Nc1nc(C)nc(OC)n1 | inactive |
| Cc1cccc(N)c1N | inactive |
| c1ccc(NNc2ccccc2)cc1 | inactive |
| O=P(Oc1ccccc1)(Oc1ccccc1)Oc1ccccc1 | inactive |
| CCCCC(CC)COC(=O)Cl (stereo not given) | inactive |
| CCCCN(CCCC)N=O | inactive |
| CC(C)(C)c1ccccc1O | inactive |
